RUNX1 binding intensity data for 40 sequences are collected here from the supplement of paper PMC10681739.
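Also: Full-length recombinant human RUNX1 bound to double-stranded 36-bp genomic probes on a high-density microarray, scored as Alexa488 fluorescence per spot via anti-RUNX1 antibody, median of four replicate spots.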

Sequence of RUNX1 (Q01196 whole entry): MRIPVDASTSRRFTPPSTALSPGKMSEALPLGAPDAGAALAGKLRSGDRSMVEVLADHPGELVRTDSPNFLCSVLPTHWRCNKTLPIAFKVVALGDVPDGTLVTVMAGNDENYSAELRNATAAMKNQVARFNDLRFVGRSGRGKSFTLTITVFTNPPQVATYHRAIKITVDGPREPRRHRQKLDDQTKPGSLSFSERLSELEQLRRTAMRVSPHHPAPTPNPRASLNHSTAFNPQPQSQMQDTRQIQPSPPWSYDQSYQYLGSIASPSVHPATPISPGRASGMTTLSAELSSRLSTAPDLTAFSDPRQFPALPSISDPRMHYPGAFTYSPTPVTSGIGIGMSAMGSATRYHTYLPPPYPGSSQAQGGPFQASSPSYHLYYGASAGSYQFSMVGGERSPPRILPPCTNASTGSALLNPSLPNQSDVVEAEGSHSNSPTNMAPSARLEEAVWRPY

The target of this test is RUNX1 (UniProt Q01196). Put plainly: RUNX1 binding intensity (PBM fluorescence), RUNX1 alone (arbitrary fluorescence units); higher = stronger binding. The settings on record: RUNX1 concentration 2 nM; ETS1 concentration 0 nM. How it is done:
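Cooperative gcPBM on 36-bp genomic probes with neighbouring ETS1 and RUNX1 sites. Recombinant human RUNX1 (2 nM) was incubated alone or with ETS1 (25 nM) and detected with anti-RUNX1 antibody plus Alexa488 secondary. Values are medians over 4 replicate spots; the RUNX1+ETS1 data were normalised to the RUNX1-only data. The probes sit in constant array flanks that are not printed.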
In turn, CTGAGTGAGACAGGATGTGGGCAGACCTCTAACACA returned an RUNX1 binding intensity of 733. As for TTTGATTTCCTGTCTCCATGTTGTGGTCAAGATTGC, the RUNX1 binding intensity came out at 1370. CTGTGCGAGGCAGGATGTGGTCTCCCGCCACCAGGG gave an RUNX1 binding intensity of 788.

ACAACTTCCTGTGGGATTTTTGGTGTCTGCGGCTCA registered an RUNX1 binding intensity of 811.

In the case of CAAAAGTGCTTCCTCTCGAGGGGTTGTGGTTCTTAC, the RUNX1 binding intensity was 716.

Consider CCGATGGCGGCGGAACTGTGGTCAGGGCTGCCCTGA, for which the RUNX1 binding intensity amounted to 825.

The sequence CCTCGGTTCGGAAACGGCGAAAGCAAACCGCAAGGA gave an RUNX1 binding intensity of 2260.

CTTCATCAACCCATCCTGTCTTGTGGTTAAGTCAAG came in with an RUNX1 binding intensity of 4120.

AACAAAGAGAGAGGAAGTGGGTTGGGCGGGGGGGGT returned an RUNX1 binding intensity of 1010. Next, TTCTGCTACATCCTGCCCACTCCCTGTGGCTTCCAC: 1380; CCCAAGCTACGGAAGTTAAACCTCAAACATGAAATC: 1040; TGCATGTGCAGCAGAGGAAACCACAAGTTATTCCCT: 1110. GGTGTGTTCTGGGGAGGAAGTGGGTTTTCAGGTTGT showed an RUNX1 binding intensity of 799. Next, TAGGCTGAAGACTTCCGCCCCGCAGAGGACTTGCCT: 839; AACGGACCCGGAAGGGGCAGGTCTTGTGGGCGGGTC: 822; GTGCAGACAGGAAATAGCTGCTCTGCGGCAGCCCGA: 752. In the case of TCCACATCCTGCTCCTCGGGTTTGCGGCGAGGACTC it was 809; in that of AGAGCCACATCCCGCGCAGAGGACCGCGGCGACCGG, 764; in that of GGGCTATTGTTTCCTCCCCCATGTGACCACAGCCTC, 994.

As to GGGCAGGAAGGAAGAGGGCTCCTCCCCACAAGCTCT, the RUNX1 binding intensity came out at 738.

Consider GGCCCCTGCTTCCGGGTGTGACGCGAACCGCGGGCA, for which the RUNX1 binding intensity turned out to be 687. In the case of GGCGGTGCACTCTGGGAAATGTGGTTTTCGCGGCGC it was 1090. In the case of ATGAGCTATTTCCTGCCTTGTGGTCAGAGCCAGACT it was 1050. For GCGCAAGCAGGAAGCGTTTGCGGTGATCCCGGCGAC, the RUNX1 binding intensity was 746. In the case of TCCAGTGCCGCCGCCGGAAAACCGCAGCGGCGGCGG it was 5970; in that of CTTTTCCATGCAGGAAGTGGTTTTTAGAGTGTAGAG, 896. Next, AGACTCCATCCGCCATGTTGGATGCCGCAGATTCGC: 813. Sequence TCTGGATTTCCTGTGGGGCTCTCCCACAAGCAGTAC came in with an RUNX1 binding intensity of 721. In the case of ACCTTCTGTTCCCTTCCTCAGACCGCAGGCGAGATG it was 1620; in that of GGTCCGGATGTATAAAGCGCGGCCCCCTGCGGGGAG, 732; in that of TTGACTCGGGAATGTCCGGTCGTGGTAAGCAGGGTG, 683. Next, CTCTGAGCAGGAAGTGACAAAACCACGCAGGGCAGG: 798; GACCAGGAAACGGGGCGTGGCGGCCGCCGTGGTTAC: 806; AGCTTTCCTTTTCCGGTTGCGGCGCCGCGCGTTGAT: 926.

GAAACCCCATGGGCAGGATGTGGGTGAGCTGTCTGG displayed an RUNX1 binding intensity of 742.

With CAGTCAAGAGGAAATTATAAACCACTGCCTCTTTGA, the RUNX1 binding intensity was 833. Next, CTACCGGAAATGCAGCACCACGTAAAATGCGGTCGG: 912; GCTGCAGCAGGCGGGAAGTCTGCGGTTCGCGGGCTC: 1150. Next, ACCTGTAGGCGGAAGTCTGTGGCTTTATTTACACAG: 792; TTTTATCCTTCCTTTTTTGTTCTTTGTGGTGGAGGT: 1840.
